# Reference: PubChem BioAssay (Tox21)
# Results filed as inconclusive are left out. Values without a mark were called inactive. Activity calls are given as the source filed them. The call rests on the fitted dose curve.
# Assay: qHTS assay for small molecule agonists of the p53 signaling pathway - cell viability (AID 651633); further: nearly all actives have a fitted effect of over 30% in size;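 on activity change, negative = cytotoxicity: p53RE-bla HCT reporter cells with a stable beta-lactamase p53 reporter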
# Details: p53RE-bla HCT-116 viability, ATP luminescence, 16 h; series mostly up to 83.3 µM; activity change, negative = cytotoxicity: at the top concentration
# Description: National Center for Advancing Translational Sciences [NCATS]
# NIH Chemical Genomics Center [NCGC]
# U.S. Environmental Protection Agency [EPA]
# National Institutes of Environmental Health Sciences [NIEHS]
# National Toxicology Program [NTP]
# U.S. Food and Drug Administration [FDA]
# p53, a tumor suppressor protein, is activated following cellular insult, including DNA damage and other cellular stresses. The activation of p53 regulates cell fate by inducing DNA repair, cell cycle arrest, apoptosis, or cellular senescence. The activation of p53, therefore, is a good indicator of DNA damage and other cellular stresses. […] The activation of the reporter gene under culture conditions can be detected by fluorescence intensity. This cell line was used to screen the Tox21 compound library in a 1536-well plate format and to identify agonists that activate the p53 signaling pathway.
# Tox21 Assay Protocol Summary:
# The p53RE-bla cells were dispensed at 4,000 cells/5 ul/well in 1536-well black wall/clear bottom plates using a Multidrop dispenser. After the assay plates were incubated at a 37 C/5% CO2 incubator for 5 hours, 23 nL of compounds dissolved in DMSO, positive controls or DMSO only was transferred to the assay plate by a pin tool. The plates were incubated at 37 C for 16 hours. After 1 uL of LiveBLAzerTM B/G FRET substrate was added using a Flying Reagent Dispenser, the plates were incubated at room temperature for 2 hours, and fluorescence intensity was measured by an Envision plate reader.
# For cell viability readout that measures cytotoxicity, 4 ul/well of CellTiter-Glo reagent was added into the assay plates using a Flying Reagent Dispenser. After 30 min incubation at room temperature, the luminescence intensity in the plates was measured using a ViewLux plate reader.
# On the % scale 0 is the no-effect control and ±100 the full control effect; potency means the concentration at half of the fitted maximal effect.
SMILES,"activity change, negative = cytotoxicity",Potency
CC(=O)OCCc1ccccc1,21%,
N#CCc1cccc(C(F)(F)F)c1,-21.7%,
CC(C)=CCCC(C)CC=O (stereo not given),20%,
CCOC(=O)CC(=O)c1cc(F)c(Cl)nc1Cl,4.36% [at 95.3 µM],
C=Cc1c(C)c2cc3[nH]c(cc4nc(cc5nc(cc1[nH]2)C(C)=C5CCC(=O)O)C(CCC(=O)O)=C4C)c(C)c3C=C,-10.5%,
CN1CCN(C2=Nc3ccccc3Sc3ccc(Cl)cc32)CC1,-15.9%,
O=C(C(=O)c1ccc(Br)cc1)c1ccc(Br)cc1,23.6% [at 39.1 µM],
Cc1ccc(C(N)=O)cc1N,7.81%,
Cc1cccc(Oc2ccccc2)c1,21.6%,
CC(C(=O)O)c1ccc(C(=O)c2ccccc2)s1 (stereo not given),-20.1% [at 39.1 µM],
CCCCCC/C=C/C=O,-8.47%,
CC(=O)NCCCS(=O)(=O)O,,inactive
CC(C(=O)O)c1ccc(-c2ccccc2)c(F)c1 (stereo not given),,inactive
ClC(Cl)(Cl)c1ccc(C(Cl)(Cl)Cl)cc1,12.9%,
CCCCOc1cc(C(=O)OCCN(CC)CC)ccc1N,16.5% [at 39.1 µM],
CC(C)(C)c1ccc(OCC2CO2)cc1 (stereo not given),-10.5% [at 95.3 µM],
CCOc1ccc2[nH]cc(C(=O)NCc3ccccc3)c(=O)c2n1,18.9%,
CCCCCCCCCCCCCCC1CO1 (stereo not given),-10.4%,
CC(C)(C)c1cc(CO)cc(C(C)(C)C)c1O,-17.9% [at 95.3 µM],
OCCC1CCCCN1 (stereo not given),19.2% [at 95.3 µM],

SMILES,"activity change, negative = cytotoxicity",Potency
C=CCCCCCC,-8.84%,
CC(C)(C)C1CCCCC1O (stereo not given),20.9%,
NC(N)=N/N=C/c1c(Cl)cccc1Cl,14.8%,
O=C(CC(=O)c1ccccc1)c1ccccc1,10.9% [at 95.3 µM],
CCCCCCCCCCCCCCCCCBr,17.9% [at 39.1 µM],
CCCCCCCCCCCCC(=O)O,10.3% [at 95.3 µM],
CC(CN)CCCN (stereo not given),9.2%,
Cc1ccc(C(C)c2ccc(C)c(C)c2)cc1C,4.17%,
NC(=S)N/N=C/c1cccnc1,-18.8%,
CC(=O)[C@@]1(O)CC[C@H]2[C@@H]3C[C@H](C)C4=CC(=O)CC[C@]4(C)[C@H]3CC[C@@]21C,14.2%,
CCOc1nc2cccc(C(=O)O)c2n1Cc1ccc(-c2ccccc2-c2nn[nH]n2)cc1,,29.8 µM (active)
c1ccc(OCc2ccc(CCCN3CCOCC3)cc2)cc1,-12.9%,
Oc1ccc(Cc2ccccc2)cc1,-2.33%,
CCN(CC)CCOC(=O)C1(c2ccccc2)CCCC1,20.9%,
CC(C)(C)c1cc(CCC(=O)OCC(COC(=O)CCc2cc(C(C)(C)C)c(O)c(C(C)(C)C)c2)(COC(=O)CCc2cc(C(C)(C)C)c(O)c(C(C)(C)C)c2)COC(=O)CCc2cc(C(C)(C)C)c(O)c(C(C)(C)C)c2)cc(C(C)(C)C)c1O,-10.5% [at 39.1 µM],
Cc1ccc(C(=O)C(C)CN2CCCCC2)cc1 (stereo not given),,inactive
CCN(CC)C(C)=O,-11.2% [at 95.3 µM],
O=C1CCCCCO1,-20% [at 95.3 µM],
COC(Cc1ccccc1)OC,18.1%,
CN(C)CC/C=C1\c2ccccc2COc2ccccc21,17%,
